{
  "source": "PubChem BioAssay AID720596",
  "about": "(The Scripps Research Institute Molecular Screening Center, 2013)",
  "note": "The whole screen tested about 370,000 compounds, of which about 1,600 (0.43%) were called active. The entries come from a sample that favours actives as a whole. Unmarked numbers belong to inactive results. No stated cut-off is given here; in the data, active means inhibition above about 24%; inactive means the rest.",
  "data": [
    {"target": "Major prion protein (Homo sapiens) (UniProt P04156)", "assay": "reduces human prion protein on the cell surface, primary screen, cell-based, TR-FRET (AID 720596); further: 0% = median of the test wells and 100% = reference compound wells", "settings": "cell surface PrPC, TR-FRET read-out; at 13.8 µM; active compounds read high", "values": [
      {"smiles": "CC1CC1C(=O)OCC(=O)Nc1cccc(F)c1", "note": "(stereo unspecified)", "inhibition": "-3.56%"},
      {"smiles": "CC(C)c1ccc(NC(=O)[C@@H](NC(=O)N2CC(=O)Nc3ccccc32)C(C)C)cc1", "inhibition": "3.7%"},
      {"smiles": "CN(O)C(=S)c1ccccc1", "inhibition": "36.8% (active)"},
      {"smiles": "Cc1ccc(Cc2cncc(O)c2)cc1S(=O)(=O)O", "inhibition": "-7.2%"},
      {"smiles": "Cc1c(C(=O)NCCN(C)C)oc2ccc(S(=O)(=O)N3CCCC3)cc12", "inhibition": "1.49%"},
      {"smiles": "O=C(CCCCCN1C(=O)C2C3C=CC(C3)C2C1=O)Nc1ccccc1", "note": "(stereo unspecified)", "inhibition": "3.7%"},
      {"smiles": "NC(=O)C1CCN(C(=O)c2ccc3c(=O)n(Cc4cccc(Br)c4)c(=S)[nH]c3c2)CC1", "inhibition": "9.5%"},
      {"smiles": "O=C(Nc1cc(F)cc(F)c1)OC1CCC12CCC(c1ccccc1)CC2", "note": "(stereo unspecified)", "inhibition": "4.41%"},
      {"smiles": "CC(C)n1c(=S)[nH]c2cc(C(F)(F)F)ccc21", "inhibition": "-2.04%"},
      {"smiles": "Cc1ccc(CN2CCCOCCS2(=O)=O)cc1", "inhibition": "2.42%"},
      {"smiles": "CCCCCn1nnnc1-c1nc2cc3ccccc3cc2[nH]c1=O", "inhibition": "-2.3%"},
      {"smiles": "COC(=O)Cc1nc2c(N)nc(N)nc2[nH]c1=O", "inhibition": "4.68%"},
      {"smiles": "CCCCCCCCCCCCn1ccc(=N)cc1", "inhibition": "34.3% (active)"},
      {"smiles": "Cc1ccc(Cl)cc1NC(=O)C1CCN(S(C)(=O)=O)CC1", "inhibition": "4.88%"},
      {"smiles": "N#Cc1ccc(-c2nc3c(Cl)cc(C(F)(F)F)cn3c2Cc2ccccc2C(F)(F)F)cc1", "inhibition": "6.77%"},
      {"smiles": "N#Cc1c(-c2ccc(Cl)cc2)c2c([nH]c1=S)CCCC2", "inhibition": "-2.9%"},
      {"smiles": "CC1=C(C(=O)Nc2cccc(C(=O)NCC(C)c3ccccc3)c2)SCCO1", "note": "(stereo unspecified)", "inhibition": "12.5%"},
      {"smiles": "CC1(c2ccccc2)NC(=O)N(CC(=O)N2CC(=O)Nc3ccccc32)C1=O", "note": "(stereo unspecified)", "inhibition": "1.68%"},
      {"smiles": "O=C(COC(=O)c1cccc(Cl)c1Cl)NC1CCCCCC1", "inhibition": "4.24%"},
      {"smiles": "COc1ccc(S(=O)(=O)N2CCOCC2)cc1NC(=O)CSc1cc(C)ccc1C", "inhibition": "-4.51%"},
      {"smiles": "O=S(=O)(c1ccccc1)N(Cc1cccc(F)c1)c1ccccc1", "inhibition": "7.38%"},
      {"smiles": "CCOC(=O)N1CCN(C(=O)c2ccccc2N(Cc2ccccc2)S(=O)(=O)c2ccc(OC)cc2)CC1", "inhibition": "9.59%"},
      {"smiles": "CSc1nccc(NC(=O)c2ccc(C(C)(C)C)cc2)n1", "inhibition": "29.4% (active)"},
      {"smiles": "O=C(N/C(=C\\c1ccc(F)cc1)C(=O)N1CCCCCC1)c1ccccc1", "inhibition": "-7.9%"},
      {"smiles": "CCN(CC)N=Nc1cccc(NC(C)=O)c1", "inhibition": "-7.3%"},
      {"smiles": "CCCCC(=O)NC(c1ccc(OC)c(OC)c1)c1ccc2cccnc2c1O", "note": "(stereo unspecified)", "inhibition": "28.6% (active)"},
      {"smiles": "CCOc1ccc(NC(=O)C2CC(=O)N=C(N)S2)cc1", "note": "(stereo unspecified)", "inhibition": "3.27%"},
      {"smiles": "COc1cc(C(=O)N2Cc3ccc(Br)cc3-n3nncc3C2)cc(OC)c1OC", "inhibition": "-0.36%"},
      {"smiles": "Cc1ccc(CC(=O)Nc2ccc(S(=O)(=O)N3CCOCC3)cc2)cc1C", "inhibition": "10.2%"},
      {"smiles": "CC1(c2ccc3ccccc3c2)NC(=O)NC1=O", "note": "(stereo unspecified)", "inhibition": "9.52%"},
      {"smiles": "CC(c1cccnc1)N(CCN(C)C)C(=O)Nc1ccc(Cl)c(Cl)c1", "note": "(stereo unspecified)", "inhibition": "2.3%"},
      {"smiles": "COc1cccc(NC(=S)C(C#N)=C2N(C)c3ccccc3N2C)c1", "inhibition": "-1.55%"},
      {"smiles": "N#C/C=C1\\Sc2ccccc2C(=O)N1CC(=O)N1CCN(S(=O)(=O)c2ccccc2)CC1", "inhibition": "59.8% (active)"},
      {"smiles": "COc1ccc(OC)c(-n2c(=S)[nH]c3cc(C(=O)N4CCCCC4)ccc3c2=O)c1", "inhibition": "2.99%"},
      {"smiles": "Clc1ccc(-c2cc(COc3ccccc3)no2)cc1Cl", "inhibition": "-6.65%"},
      {"smiles": "Cc1ccc(C)c(NC(=O)C2CC(=O)N(C(C)C)C2)c1", "note": "(stereo unspecified)", "inhibition": "1.81%"},
      {"smiles": "Cc1ccnc(NC(=O)C2CCN(S(=O)(=O)c3c(C)c(C)cc(C)c3C)CC2)c1", "inhibition": "28.1% (active)"},
      {"smiles": "Cc1sc2ncnc(SCC(=O)Nc3ccc(CN4CCCC4)cc3)c2c1C", "inhibition": "33.7% (active)"},
      {"smiles": "O=C(Nc1ccc(N2CCN(C(=O)c3ccccc3)CC2)c(Cl)c1)c1cccnc1", "inhibition": "26.1% (active)"},
      {"smiles": "O=C(COC(=O)c1cc2c(s1)CCCC2)NCc1ccccc1Cl", "inhibition": "0.1%"},
      {"smiles": "Cc1[nH]n(-c2ccccc2)c(=O)c1/C=N/NC(=O)c1ccoc1C", "inhibition": "43.4% (active)"},
      {"smiles": "O=C(OCCN1C(=O)c2ccccc2C1=O)Oc1ccccc1", "inhibition": "-3.25%"},
      {"smiles": "Cc1ccc(NC(=O)N2c3ccccc3SC2c2ccco2)c(C)c1", "note": "(stereo unspecified)", "inhibition": "2.15%"},
      {"smiles": "Cc1cc(C(=O)NN=C/C=C/c2ccco2)n[nH]1", "inhibition": "-15.4%"},
      {"smiles": "CN(C(=O)COC(=O)CCCc1c[nH]c2ccccc12)c1c(N)n(Cc2ccccc2)c(=O)[nH]c1=O", "inhibition": "7.89%"},
      {"smiles": "COc1cc(F)ccc1-c1cc(C(=O)NCC2CCCCC2)[nH]n1", "inhibition": "9.68%"},
      {"smiles": "N#CC1=C(N)Oc2[nH]c(=S)[nH]c(=O)c2C12C(=O)Nc1ccccc12", "note": "(stereo unspecified)", "inhibition": "-0.84%"},
      {"smiles": "CCCN(C(=O)CSc1nnc(N)s1)c1c(N)n(Cc2ccccc2)c(=O)[nH]c1=O", "inhibition": "-0.1%"},
      {"smiles": "COC(=O)c1ccc(CSc2ccc(S(=O)(=O)N3CCCCC3)cn2)cc1", "inhibition": "0.66%"},
      {"smiles": "CCCCC(CC)CNCc1cccn1CCN1CCOCC1", "note": "(stereo unspecified)", "inhibition": "-0.03%"},
      {"smiles": "COc1ccc(CN2CCC(c3nc4ccc(Cl)cc4[nH]3)CC2)cc1", "inhibition": "-13.1%"},
      {"smiles": "COc1ccc(S(=O)(=O)N2CCOCC2)cc1NC(=O)CSc1nnc(NC2CC2)s1", "inhibition": "7.4%"},
      {"smiles": "CCN(CC(=O)NCc1ccc(F)cc1)S(=O)(=O)c1ccc(Cl)s1", "inhibition": "-0.88%"},
      {"smiles": "Cc1ccc(C(=O)Nc2ccccc2-c2ccccc2)cc1S(=O)(=O)Nc1ccccc1", "inhibition": "25.5% (active)"},
      {"smiles": "CC(C)N(C(=O)CSc1nc(COc2ccccc2)nc2ccccc12)C(C)C", "inhibition": "12.9%"},
      {"smiles": "Cc1nc(/N=C(\\N)NC(=O)NC2CCCCC2)nc2ccccc12", "inhibition": "27.6% (active)"},
      {"smiles": "CCc1c(C)[nH]c(=S)c(C#N)c1C", "inhibition": "10%"},
      {"smiles": "O=C1CCCC2=C1C(c1cccs1)n1nc(SCc3ccccc3)nc1N2", "note": "(stereo unspecified)", "inhibition": "50.8% (active)"},
      {"smiles": "COc1ccc(C(=O)Nc2nc(-c3ccc(S(=O)(=O)N4CCOCC4)cc3)cs2)cc1", "inhibition": "27.2% (active)"},
      {"smiles": "COc1ccc2ccccc2c1CNc1nnnn1C", "inhibition": "-6.2%"},
      {"smiles": "O=C(CN1CCCSc2ccccc21)N1CCN(S(=O)(=O)c2cccc(F)c2)CC1", "inhibition": "-1.47%"},
      {"smiles": "O=C(Nc1cccn(Cc2ccccc2Cl)c1=O)NC1CCCCC1", "inhibition": "24.9% (active)"},
      {"smiles": "CC(=O)N1c2ccc(S(=O)(=O)N3CCCC(C(=O)Nc4cccc(F)c4)C3)cc2CC1C", "note": "(stereo unspecified)", "inhibition": "51.1% (active)"},
      {"smiles": "COc1cc2[nH]c(=S)n(Cc3ccc(C)o3)c(=O)c2cc1OC", "inhibition": "-2%"},
      {"smiles": "Cc1sc2c(c1C)c(=O)n(-c1ccccc1)c1nncn21", "inhibition": "-3.5%"},
      {"smiles": "CCC(C)N(C(=O)COC(=O)c1nc(Cl)ccc1Cl)C1CCS(=O)(=O)C1", "note": "(stereo unspecified)", "inhibition": "5.66%"}
    ]}
  ]
}
